Hit rate of the full screen: of about 340,000 compounds, about 3,300 (0.97%) were called active.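 The calls were made as follows: active = mean activation above about 17%, with every replicate also reaching it (limit read from the data, passing the limit was not always enough); inconclusive = only one of the two conditions met; inactive = the rest.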 Many of the other results were omitted from the sample, so actives are more common in it than they were.
Each molecule was assayed against Protein FosB (Mus musculus) (UniProt P13346) (assay: activators of delta FosB homodimer, primary screen, biochemical, fluorescence polarization, TAMRA-CDK5 oligo, single point (AID 493131;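 also: fluorescence polarization rise as delta FosB binds a TAMRA Cdk5 AP-1 oligo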)). Settings: purified delta FosB, at 25 µM, hits give high values, percent of positive-control signal above neutral wells.
Chain of Protein FosB (Mus musculus) (P13346 whole entry, looked up): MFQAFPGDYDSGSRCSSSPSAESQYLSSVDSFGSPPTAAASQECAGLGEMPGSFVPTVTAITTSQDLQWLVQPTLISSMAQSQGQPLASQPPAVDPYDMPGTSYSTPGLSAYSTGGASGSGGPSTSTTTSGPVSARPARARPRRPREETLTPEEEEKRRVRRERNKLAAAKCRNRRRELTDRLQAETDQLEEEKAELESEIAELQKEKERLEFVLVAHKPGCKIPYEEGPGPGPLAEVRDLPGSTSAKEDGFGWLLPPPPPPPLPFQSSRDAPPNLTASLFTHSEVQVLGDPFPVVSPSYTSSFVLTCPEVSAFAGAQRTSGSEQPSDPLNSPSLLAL

Compound | activation
Cc1cc(OCC(=O)N(C)c2c(N)n(Cc3ccccc3)c(=O)[nH]c2=O)c(C(C)C)cc1Cl | 30.7% (active)
CCN1CCN(c2nc(Nc3cccc(F)c3)nc(N)c2[N+](=O)[O-])CC1 | 10.8% (inactive)
Cc1cccc2c1-c1sc(C(=O)NCCCN3CCc4ccccc4C3)cc1CO2 | 22.8% (active)
O=C(CN1C(=O)c2cccc3cccc1c23)Nc1ccccc1 | 28.7% (active)
Cc1n[nH]c(=O)c2c1nnn2Cc1ccc(F)cc1 | 0.186% (inactive)
COc1ccc(OC)c(-n2c(=S)[nH]c3cc(C(=O)N4CCCCC4)ccc3c2=O)c1 | 0.446% (inactive)
CCOC(=O)C1=C(C)N(C[C@@H]2CC[C@@H](Cc3ccc(-c4ccccc4)cc3)O2)C(=O)NC1c1ccc([N+](=O)[O-])cc1 (stereo not given in full) | -9.34% (inactive)
Cc1cccc(Nc2nnc(SCC(=O)c3c(N)n(C4CC4)c(=O)[nH]c3=O)s2)c1C | -2.18% (inactive)
CS(=O)(=O)N1CCN=C1SCc1ccc(F)cc1 | 1.39% (inactive)
O=C(CN1C(=O)c2cccc3cccc(c23)C1=O)N1CCCCC1 | 2.41% (inactive)
CC1CCC(N2CC(=O)N(Cc3ccc4c(c3)OCO4)C(c3ccc(F)cc3)C2=O)CC1 (stereo not given) | -1.56% (inactive)
Cc1sc2ncnc(N3CCC(C(=O)Nc4ccc(F)cc4Cl)CC3)c2c1C | -2.12% (inactive)
COc1ccc(/C=C/C(=O)Nc2ccc(C)cc2)cc1S(=O)(=O)N1CCOCC1 | -1.41% (inactive)
N#Cc1c(N)nc2c3c(sc(=N)c2c1N)NC(=O)CC3c1ccccc1Cl (stereo not given) | 57.2% (active)
COc1ccccc1C(=O)NCC(=O)OCC(=O)Nc1nnc(-c2ccccc2)o1 | 0.87% (inactive)
O=C(O)C1CCN(S(=O)(=O)N2CCOCC2)CC1 | 1.05% (inactive)
CCN(CC)c1ccc(S(=O)(=O)N2CCOCC2)cc1NC(=O)CSc1cccc[n+]1[O-] | 4.76% (inactive)
COc1ccc(OCCCC(=O)Nc2nnc(C3CCCO3)s2)cc1 (stereo not given) | -9.89% (inactive)
CCCCn1c(N)c(N(CCC(C)C)C(=O)COC(=O)c2cccnc2OCC)c(=O)[nH]c1=O | 1.39% (inactive)
COc1ccc(C)cc1NC(=O)CSc1cccc[n+]1[O-] | 6.31% (inactive)
O=C(NCCN=C1NS(=O)(=O)c2ccccc21)c1ccc(S(=O)(=O)N2CCOCC2)cc1 | -16.1% (inactive)
Cc1ccsc1C(=O)NNC(=O)COc1ccc(Br)cc1 | -0.652% (inactive)
Cc1sc2nc(CSCC(=O)Nc3c(Cl)cccc3Cl)[nH]c(=O)c2c1C | 32.5% (active)
O=C(Nc1ccccc1C(F)(F)F)c1cc(-c2ccc(O)cc2)on1 | 0.0145% (inactive)
O=C(NCc1cccnc1)C(=O)Nc1nc(-c2ccccc2)cs1 | -5.18% (inactive)
CC(=O)N1CC(=O)N(CC(=O)Nc2ccc(Br)cc2)C1=S | -0.232% (inactive)
COc1ccc(NS(=O)(=O)c2ccc(C(=O)Nc3c(C)n(C)n(-c4ccccc4)c3=O)cc2)cc1 | 1.19% (inactive)
CC(C)CN(C(=O)COC(=O)c1ccc(Cl)c(N)c1)c1c(N)n(Cc2ccccc2)c(=O)[nH]c1=O | 0.351% (inactive)

Compound | activation
Cn1ccc(=Nc2ccc(NC(=O)c3ccc(N=c4ccn(C)c5ccc([N+](=O)[O-])cc45)cc3)cc2)cc1 | 62.2% (active)
CCn1c(NC(=O)c2ccccc2)c(-c2cccs2)c(=O)c2ccccc21 | -4.73% (inactive)
Cc1ccc(C)c(NC(=O)C(c2ccccc2)N2CCN(CC(=O)NC3CC3)CC2)c1 (stereo not given) | -10.9% (inactive)
COc1ccc(C2CC(=O)Nc3sc(=N)c4c(N)c(C#N)c(N)nc4c32)cc1OC (stereo not given) | 2.35% (inactive)
Cc1ccc2nc(N(CCN(C)C)C(=O)C3=COCCO3)sc2c1 | -2.06% (inactive)
O=C(Cn1nnc(-c2ccc3c(c2)OCO3)n1)NCc1ccco1 | 33.3% (active)
Cn1c(=O)n(C)c2cc(/C=N/NC(=O)c3cccc(Br)c3)ccc21 | 10.7% (inactive)
Cc1ccc(S(=O)(=O)N2CCN(C(=O)COC(=O)c3c(C)cc(C)cc3C)CC2)c(C)c1 | -5.88% (inactive)
COc1ccc(Br)cc1C(=O)NC(=S)Nc1cc(-c2nc3ccccc3[nH]2)ccc1C | 30.2% (active)
O=C(Nc1ccc2cn[nH]c2c1)c1ccc(S(=O)(=O)N2CCOCC2)cc1 | -7.23% (inactive)
O=C(NN=CC=Cc1ccccc1)C(O)C(O)C(=O)NN=CC=Cc1ccccc1 (stereo not given) | 2.15% (inactive)
Cc1cc(C)c(C#N)c(SCC(=O)Nc2ccccc2)n1 | 3.54% (inactive)
Cc1ccc(-n2c(SCC(=O)Nc3ccc4c(c3)OCO4)nnc2-c2ccccn2)cc1 | -2.46% (inactive)
CCN(CC(=O)NCc1ccc(F)cc1)S(=O)(=O)c1ccc(Cl)s1 | 6.54% (inactive)
c1ccc2c(CCN3CCNC[C@H]3Cc3cccc4ccccc34)cccc2c1 | 12.1% (inactive)
O=S(=O)(c1ccc(Cl)cc1)c1nc(-c2ccccc2F)oc1NCCN1CCOCC1 | -12.7% (inactive)
O=C(CN(Cc1ccccc1)C(=O)CCC(=O)Nc1ccccn1)NCCc1ccccc1 | -12.5% (inactive)
Cc1ccc2c(c1)C1CN(C)CCC1N2S(=O)(=O)c1ccc(Oc2ccc([N+](=O)[O-])cc2)cc1 (stereo not given) | 60.9% (active)
COc1ccc(Cl)cc1NC(=O)CNc1ccccc1F | 0.137% (inactive)
COc1ccc(OC)c(S(=O)(=O)Nc2c(C)nn(C)c2C)c1 | 1.81% (inactive)
COc1ccc(C(CNC(=O)c2cccc(S(=O)(=O)Nc3ccc(Br)cc3)c2)N(C)C)cc1 (stereo not given) | 14% (inactive)
Nc1ccc(C(=O)OCC(=O)NC2CCCc3ccccc32)cc1[N+](=O)[O-] (stereo not given) | 35.5% (active)
CC(=O)Nc1ccc(Nc2c([N+](=O)[O-])cc(S(C)(=O)=O)cc2[N+](=O)[O-])cc1 | 9.05% (inactive)
COc1ccc(-c2cc3n(n2)CCc2nc4ccccc4n2-3)cc1 | 18.1% (active)
COc1ccc(NC(=O)CSc2nc(N)c(-c3ccccc3)c(=O)[nH]2)cc1 | -6.21% (inactive)
COc1cc(OC)cc(C(=O)NC(C(=O)N2CCC2)C(C)C)c1 (stereo not given) | 0.275% (inactive)
C/C(CC(=O)Nc1cccc(C(F)(F)F)c1)=N\NC(=O)C(=O)NCC(C)C | -12.7% (inactive)
